Measurements: PubChem BioAssay AID1159580 (chemical genetic matrix, 2015)
Several values for one entry are separate records, joined by “and”; a condition that tells them apart may be missing. Equal entries are not always repeated. About 2,000 (36%) of roughly 5,500 compounds were called active. Inconclusive results (about 18%) are left out. Cut-off read from the data, not from the text of the source: active = normalized growth mostly below about 0.91 (no sharp cut-off); inconclusive = no clear call, values can overlap the other calls; inactive = mostly above about 0.92. The list shows a part of the results.

Assay: chemical genetic growth profiling, strain panel (AID 1159580);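 note: tested at 20 µM; growth read once vehicle control cultures reached saturation at 30 °C; 1 = growth at the plate median or of vehicle wells; lower values mean less growth of the strain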
Settings: S. cerevisiae deletion strains, growth OD

**Q.** What does the source list for `Nc1ncnc2nc[nH]c12`?
**A.** normalized growth (locus YAL013W, strain DEP1, stronger effect = lower value): 0.94 (inactive); normalized growth (locus YAL021C, strain ccr4, stronger effect = lower value): 0.99 (inactive); normalized growth (locus YAL026C, strain drs2, stronger effect = lower value): 0.99 (inactive); normalized growth (locus YAL030W, strain snc1, stronger effect = lower value): 0.981 (inactive); normalized growth (locus YBL061C, strain skt5, stronger effect = lower value): 0.98 (inactive); normalized growth (locus YBR009C, strain hhf1, stronger effect = lower value): 0.992 (inactive); normalized growth (locus YBR021W, strain FUR4, stronger effect = lower value): 0.201 (active); normalized growth (locus YBR023C, strain chs3, stronger effect = lower value): 0.986 (inactive); normalized growth (locus YBR171W, strain sec66, stronger effect = lower value): 0.976 (inactive); normalized growth (locus YBR229C, strain ROT2, stronger effect = lower value): 1.02 (inactive); normalized growth (locus YBR231C, strain swc5, stronger effect = lower value): 0.982 (inactive); normalized growth (locus YBR279W, strain paf1, stronger effect = lower value): 0.993 (inactive); normalized growth (locus YCL011C, strain gbp2, stronger effect = lower value): 0.978 (inactive); normalized growth (locus YCL016C, strain dcc1, stronger effect = lower value): 0.973 (inactive); normalized growth (locus YCL029C, strain bik1, stronger effect = lower value): 0.923 (inactive); normalized growth (locus YCL061C, strain MRC1, stronger effect = lower value): 0.981 (inactive); normalized growth (locus YCL069W, strain vba3, stronger effect = lower value): 0.99 (inactive); normalized growth (locus YCR088W, strain abp1, stronger effect = lower value): 0.985 (inactive); normalized growth (locus YDL005C, strain med2, stronger effect = lower value): 0.985 (inactive); normalized growth (locus YDL035C, strain GPR1, stronger effect = lower value): 0.894 (inactive); normalized growth (locus YDL040C, strain nat1, stronger effect = lower value): 0.983 (inactive); normalized growth (locus YDL074C, strain BRE1, stronger effect = lower value): 0.645 (active); normalized growth (locus YDL101C, strain DUN1, stronger effect = lower value): 0.968 (inactive); normalized growth (locus YDL185W, strain tfp1, stronger effect = lower value): 1.01 (inactive); normalized growth (locus YDL192W, strain arf1, stronger effect = lower value): 0.797 (active); normalized growth (locus YDR001C, strain nth1, stronger effect = lower value): 0.983 (inactive); normalized growth (locus YDR069C, strain doa4, stronger effect = lower value): 1.01 (inactive); normalized growth (locus YDR101C, strain arx1, stronger effect = lower value): 0.866 (active); normalized growth (locus YDR137W, strain rgp1, stronger effect = lower value): 0.985 (inactive); normalized growth (locus YDR150W, strain NUM1, stronger effect = lower value): 1.02 (inactive); normalized growth (locus YDR159W, strain sac3, stronger effect = lower value): 1 (inactive); normalized growth (locus YDR162C, strain NBP2, stronger effect = lower value): 0.951 (inactive); normalized growth (locus YDR195W, strain ref2): 0.998 (inactive); normalized growth (locus YDR297W, strain sur2, stronger effect = lower value): 1.01 (inactive); normalized growth (locus YDR318W, strain mcm21, stronger effect = lower value): 0.939 (inactive); normalized growth (locus YDR334W, strain swr1, stronger effect = lower value): 0.982 (inactive); normalized growth (locus YDR335W, strain msn5, stronger effect = lower value): 0.984 (inactive); normalized growth (locus YDR388W, stronger effect = lower value): 0.98 (inactive); normalized growth (locus YDR392W, strain spt3, stronger effect = lower value): 0.968 (inactive); normalized growth (locus YDR502C, strain sam2, stronger effect = lower value): 0.908 (active); normalized growth (locus YEL003W, strain gim4, stronger effect = lower value): 1.01 (inactive); normalized growth (locus YEL037C, strain rad23, stronger effect = lower value): 0.984 (inactive); normalized growth (locus YEL061C, strain CIN8 (second series), stronger effect = lower value): 0.986 (inactive); normalized growth (locus YEL061C, strain CIN8, stronger effect = lower value): 0.996 (inactive); normalized growth (locus YER015W, strain faa2, stronger effect = lower value): 0.994 (inactive); normalized growth (locus YER016W, strain bim1, stronger effect = lower value): 0.994 (inactive); normalized growth (locus YER110C, stronger effect = lower value): 1 (inactive); normalized growth (locus YER111C, strain swi4, stronger effect = lower value): 0.983 (inactive); normalized growth (locus YER155C, strain BEM2 (second series), stronger effect = lower value): 0.989 (inactive); normalized growth (locus YER155C, strain BEM2, stronger effect = lower value): 0.792 (active); normalized growth (locus YER167W, strain BCK2, stronger effect = lower value): 1.01 (inactive); normalized growth (locus YFR010W, strain ubp6, stronger effect = lower value): 0.982 (inactive); normalized growth (locus YGL078C, strain dbp3, stronger effect = lower value): 0.969 (inactive); normalized growth (locus YGL086W, strain mad1, stronger effect = lower value): 0.838 (active); normalized growth (locus YGL167C, strain pmr1, stronger effect = lower value): 0.979 (inactive); normalized growth (locus YGL173C, strain kem1, stronger effect = lower value): 0.984 (inactive); normalized growth (locus YGL227W, strain vid30, stronger effect = lower value): 0.987 (inactive); normalized growth (locus YGL240W, strain doc1, stronger effect = lower value): 0.997 (inactive); normalized growth (locus YGL248W, strain PDE1, stronger effect = lower value): 0.9 (inactive); normalized growth (locus YGL253W, strain hxk2, stronger effect = lower value): 0.987 (inactive); normalized growth (locus YGR078C, strain PAC10, stronger effect = lower value): 0.828 (active); normalized growth (locus YGR135W, strain pre9, stronger effect = lower value): 0.922 (inactive); normalized growth (locus YGR252W, strain gcn5, stronger effect = lower value): 0.705 (active); normalized growth (locus YHR013C, strain ard1, stronger effect = lower value): 0.975 (inactive); normalized growth (locus YHR027C, strain rpn1, stronger effect = lower value): 0.979 (inactive); normalized growth (locus YHR030C, strain SLT2, stronger effect = lower value): 0.393 (active) and 1.02 (inactive); normalized growth (locus YHR079C, strain IRE1 (second series), stronger effect = lower value): 0.974 (inactive); normalized growth (locus YHR079C, strain IRE1, stronger effect = lower value): 1.02 (inactive); normalized growth (locus YHR094C, strain hxt1, stronger effect = lower value): 0.999 (inactive); normalized growth (locus YHR129C, strain ARP1, stronger effect = lower value): 0.898 (active); normalized growth (locus YHR142W, strain chs7, stronger effect = lower value): 0.955 (inactive); normalized growth (locus YHR200W, strain rpn10, stronger effect = lower value): 0.998 (inactive); normalized growth (locus YIL066C, strain RNR3, stronger effect = lower value): 0.862 (active); normalized growth (locus YIL073C, strain SPO22, stronger effect = lower value): 0.594 (active); normalized growth (locus YIL125W, strain kgd1, stronger effect = lower value): 0.991 (inactive); normalized growth (locus YIR030C, strain dcg1, stronger effect = lower value): 0.988 (inactive); normalized growth (locus YJL092W, strain hpr5, stronger effect = lower value): 0.99 (inactive); normalized growth (locus YJL095W, strain BCK1 (second series), stronger effect = lower value): 0.984 (inactive); normalized growth (locus YJL095W, strain BCK1, stronger effect = lower value): 0.593 (active) and 1.02 (inactive); normalized growth (locus YJL115W, strain asf1, stronger effect = lower value): 0.99 (inactive); normalized growth (locus YJL129C, strain trk1, stronger effect = lower value): 0.99 (inactive); normalized growth (locus YJL134W, strain LCB3, stronger effect = lower value): 1.02 (inactive); normalized growth (locus YJL154C, strain vps35, stronger effect = lower value): 0.997 (inactive); normalized growth (locus YJL164C, strain tpk1, stronger effect = lower value): 0.993 (inactive); normalized growth (locus YJL166W, strain qcr8, stronger effect = lower value): 0.977 (inactive); normalized growth (locus YJL168C, strain set2, stronger effect = lower value): 1 (inactive); normalized growth (locus YJL187C, strain SWE1 (second series), stronger effect = lower value): 0.863 (active); normalized growth (locus YJL187C, strain SWE1, stronger effect = lower value): 0.98 (inactive); normalized growth (locus YJR043C, strain POL32, stronger effect = lower value): 0.907 (inactive)
